Among the data in PubChem BioAssay (EPA / NIEHS) are outcome and AC50 values, retold here.

A word on the AC50: it is the concentration giving half of the maximal activity seen.

Where a structure was tested more than once in an assay, its records may differ in their call. Activity calls are given as the source filed them. The calls were made as follows: active = hit-call score of the fitted dose curve at least 0.9, where 1 is the maximum; inactive = score below 0.9.

The target of the assay is Bile acid receptor (Homo sapiens) (UniProt Q96RI1). In words: ATG_IR1_CIS: Attagene CIS-FACTORIAL HepG2 Assay for human Nuclear Receptor Subfamily 1 Group H Member 4 (NR1H4), IR1 submotif (AID 2282946). The following applies: IR1 reporter transcription, actives raise or lower the signal. Here is the method: ATG_CIS is a cell-based, multiplexed-readout assay that uses HepG2, a human liver cell line, with measurements taken at 24 hours after chemical dosing in a 24-well plate.ATG_IR1_CIS is one of 52 assay component(s) measured or calculated from the ATG_CIS assay. It is designed to make measurements of mRNA induction, a form of inducible reporter, as detected with fluorescence intensity signals by Reverse transcription polymerase chain reaction (RT-PCR) and Capillary electrophoresis technology.Data from the assay component ATG_IR1_CIS was analyzed into 1 assay endpoint. This assay endpoint, ATG_IR1_CIS, was analyzed with bidirectional fitting relative to DMSO as the negative control and baseline of activity. Using a type of inducible reporter, measures of mRNA for gain or loss-of-signal activity can be used to understand the reporter gene at the transcription factor-level as they relate to the gene NR1H4. Furthermore, this assay endpoint can be referred to as a primary readout, because this assay has produced multiple assay endpoints where this one serves a reporter gene function. To generalize the intended target to other relatable targets, this assay endpoint is annotated to the nuclear receptor intended target family, where the subfamily is non-steroidal.
Bile acid receptor (Homo sapiens), sequence (Q96RI1 whole entry, looked up): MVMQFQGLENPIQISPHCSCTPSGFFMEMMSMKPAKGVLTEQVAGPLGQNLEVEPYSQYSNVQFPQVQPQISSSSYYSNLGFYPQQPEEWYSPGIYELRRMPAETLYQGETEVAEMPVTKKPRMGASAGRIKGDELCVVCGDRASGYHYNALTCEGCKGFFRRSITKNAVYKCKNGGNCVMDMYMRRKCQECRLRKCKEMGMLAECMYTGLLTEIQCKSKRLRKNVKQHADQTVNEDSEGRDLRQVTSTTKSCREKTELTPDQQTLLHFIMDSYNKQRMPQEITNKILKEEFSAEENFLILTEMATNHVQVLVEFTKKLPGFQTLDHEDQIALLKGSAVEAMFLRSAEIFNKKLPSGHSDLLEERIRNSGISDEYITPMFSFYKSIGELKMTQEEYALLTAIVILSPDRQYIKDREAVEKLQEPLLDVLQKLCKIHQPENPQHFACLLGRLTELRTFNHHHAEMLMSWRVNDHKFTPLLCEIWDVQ
Human liver HepG2 cells are transiently transfected with multiple reporter transcription units (MRTUs) in 6-well plates using FuGene 6 reagent (Roche; 3 ml FuGene/1 mg DNA). The MRTU constructs are regulated by a cis-regulating element (promoter). […] A major difference between the CIS and TRANS system is that in CIS activities of endogenous TFs are measured, whereas the TRANS assay evaluates changes in activities of exogenous, chimeric NR-Gal4 proteins. […] At the end of 24 hour incubation, total RNA was isolated using TriZol reagent (Invitrogen). The isolated RNA is then reverse-transcribed using oligo(dT) primer and Mo-MLV reverse transcriptase (Invitrogen) with DNAse I (Ambion) treatment for 30 min. The one-tenth of the produced cDNA was amplified by PCR using Taq DNA polymerase (Invitrogen) and two reporter sequence-specific primers. The PCR products were fluorescently labeled by primer extension with 6-arboxyfluorescein (6-FAM) 5'-labeled reporter sequence-specific primer (2 min at 95 C, 20 s at 68 C and 10 min at 72 C) and these products were digested with 5U of HpaI (New England Biolabs) for 2h at 37 C. The fragments were purified using Qiaquick PCR columns (Qiagen), analyzed on an ABI 3130xL genetic analyzer (Applied Biosystems) with peak positions identified by using a set of X-rhodamine (ROX)-labeled MapMarker1000 molecular weight standards (BioVentures). The raw capillary electrophoresis data was processed using Attagraph software (Attagene).
For `Cc1nc(-c2ccccn2)ncc1C(=O)Nn1cc(C)c2cc(F)ccc21`, the compound was called inactive.
Still for that read-out and setting: with `c1ccc2cc3ccccc3cc2c1` the entry was “inactive”; with `O=C(O)c1ccc2c(c1)nc(C(=O)NC1CCN(C3CC3)CC1)n2Cc1cc(-c2ccc(Cl)s2)on1`, “inactive”; with `O=C(Cl)C(F)(F)C(F)(F)C(F)(F)C(=O)Cl`, “inactive”.
On the same count and under the same terms, in the case of `NC(=O)N(O)[C@@H]1COc2cc(OCc3ccccc3)ccc21` it was “inactive”.
Same read-out and setting: in the case of `CCCCCOC(C)=O` it was “inactive”.
`C[Si](C)(C)C(F)(F)C(F)(F)C(F)(F)F`: the outcome was inactive.
With `OC(O)(C(F)C(O)(O)C(F)(F)F)C(F)(F)F`, the result was inactive.
As to `Nc1ccn([C@@H]2O[C@H](CO)[C@@H](O)[C@@H]2O)c(=O)n1`, the call was inactive.
For `O=S(=O)(O)c1ccc(N=Nc2c(O)ccc3cc(S(=O)(=O)O)ccc23)cc1`, the compound was classed as inactive.
For the compound `FC(F)C(F)(F)COCC1CO1` (stereo not given), the compound was classed as inactive.
For `Cc1cccc(O)c1C`, the outcome was inactive and the AC50 was 23.7 µM (active).
Regarding `Cc1ncc([C@@H](CCCCCCc2ccc3c(n2)NCCC3)CC(=O)O)cn1`, the call was inactive.
On the same count and under the same terms, in the case of `COCc1nnc(-c2ccc[n+]([O-])c2)n1-c1c(Cl)c(Cl)cc2[nH]c(=O)c(=O)[nH]c12` it was “inactive”.
Turning to `Cn1c(=O)c2[nH]cnc2n(C)c1=O`, the compound was called inactive.
For `CC(C)C(=O)Nc1ccc([N+](=O)[O-])c(C(F)(F)F)c1`, the compound was classed as inactive.
Take `COc1cc2c(c(OC)c1OC)-c1ccc(OC)c(=O)cc1[C@@H](NC(C)=O)CC2`: the AC50 was 0.0925 µM (active).
On to `OC[C@H]1O[C@@](CO)(O[C@H]2O[C@H](CO)[C@@H](O)[C@H](O)[C@H]2O)[C@@H](O)[C@@H]1O`, for which the call was inactive.
The same measure, in the same setting: with `OCCC(F)(F)C(F)(F)C(F)(F)C(F)(F)F` the entry was “inactive”; with `CCCCCCCCCCCCCCCCOS(=O)(=O)O`, “inactive”.
As to `Cc1nccn1-c1ccc(Sc2cccc(C3(C(N)=O)CCOCC3)c2)cc1`, the AC50 is 1.01 µM (active).
The same measure, in the same setting: with `CCN(CC)C(=S)SSC(=S)N(CC)CC` the figure was 67.8 µM (active).
In the case of `CCCOc1ccc(S(=O)(=O)N2CCN(CC)CC2)cc1-c1nc2c(CC)n(Cc3ccccn3)nc2c(=O)[nH]1`, the AC50 is 100 µM (active).
For the compound `O=C(O)c1cccc(C(=O)O)c1`, the outcome was inactive.
On the same count and under the same terms, with `COc1cc(C(C)C)c2c(c1)S(=O)(=O)N(COc1cc(=O)n3cccc(OCCN4CCCCC4)c3n1)C2=O` the entry was “inactive”.
In the case of `C=CCc1cc(S(=O)(=O)c2ccc(O)c(CC=C)c2)ccc1O`, the AC50 was 51.1 µM (active).
Regarding `CCCCCCCCCC`, the compound was called inactive.
Regarding `CC(C)CCCCCCOC(=O)C1CCCCC1C(=O)OCCCCCCC(C)C` (stereo not given), the result was inactive.
Still for that read-out and setting: with `O=S(=O)(O)CCC(F)(F)C(F)(F)C(F)(F)C(F)(F)C(F)(F)C(F)(F)F` the entry was “inactive”.
Same read-out and setting: in the case of `FC(F)=C(F)C(F)(F)C(F)(F)C(F)(F)C(F)(F)C(F)(F)C(F)(F)F` it was “inactive”; in that of `CCOc1ccc2[nH]cc(C(=O)NCc3ccccc3)c(=O)c2n1`, “inactive”.
For the compound `OCc1c[nH]c2ccccc12`, the outcome was inactive.
Still for that read-out and setting: in the case of `S=P(N1CC1)(N1CC1)N1CC1` it was “inactive”; in that of `FC(F)(F)COC(OCC(F)(F)F)OCC(F)(F)F`, “inactive”.
Turning to `FC(F)(F)C(F)(F)C(F)(F)C(F)(F)C(F)(F)C(F)(F)I`, the call was inactive.
For `CC(C)CC(C)O` (stereo not given), the compound was called inactive.
With `C[C@@H](Oc1ccc(CNC(=O)c2cccnc2Oc2ccc3c(c2)OCO3)c(F)c1)C(=O)O`, the result was inactive.
Take `O=C(O)[C@H](O)[C@@H](O)C(=O)O`: the call was inactive.
Still for that read-out and setting: in the case of `NCC(F)(F)C(F)(F)C(F)(F)C(F)(F)F` it was “inactive”.
